The record followed here is PubChem BioAssay (Tox21).

Results filed as inconclusive are left out. Values without a mark were called inactive. Activity calls are given as the source filed them. Unless noted, calls follow the shape of the dose curve; as a rule, active = well fitted curve in the direction sought with a large enough effect in the repeat runs; inconclusive = weak or mixed curves; inactive = no such curve, though single readings can be large; an effect the other way counts as inactive or inconclusive.

Test [1] can be described thus: qHTS assay to identify small molecule agonists of the peroxisome proliferator-activated receptor delta (PPARd) signaling pathway - cell viability counter screen (AID 743211). Also: % is scaled to controls: 0 for no effect and ±100 for the full control effect; nearly all actives have a fitted effect of over 55% in size. A digest of the protocol:
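PPARd-bla HEK293H cells (UAS-beta-lactamase reporter) were treated with compounds for 17 h at 37 C. Viability was then read in the same wells by CellTiter-Glo luminescence after 30 min at room temperature.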
(In general: In qHTS, concentration-response curves come from the screen itself.)

Test [2] has as its target Peroxisome proliferator-activated receptor delta (Homo sapiens) (UniProt Q03181). The experiment in a line: qHTS assay to identify small molecule agonists of the peroxisome proliferator-activated receptor delta (PPARd) signaling pathway (AID 743212; calls by dose curve; also: % is scaled to controls: 0 for no effect and ±100 for the full control effect). A digest of the protocol:
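HEK293H PPARd-bla cells; 5 h preincubation 37 C/5% CO2; compound (DMSO) 37 C; LiveBLAzer B/G FRET substrate 2 h RT; fluorescence intensity.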

A short description of test [3]: qHTS assay to identify small molecule antagonists of the peroxisome proliferator-activated receptor delta (PPARd) signaling pathway - cell viability counter screen (AID 743213). Also: % is scaled to controls: 0 for no effect and ±100 for the full control effect; nearly all actives have a fitted effect of over 50% in size. A digest of the protocol: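 Luminescence from CellTiter-Glo, added after the bla read and incubated 30 min at room temperature, gives viability of HEK293H PPARd-bla cells exposed to compounds for 17 h at 37 C with 300 nM L165041.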

Test [4] concerns the target Peroxisome proliferator-activated receptor delta (Homo sapiens) (UniProt Q03181). The experiment in a line: qHTS assay to identify small molecule antagonists of the peroxisome proliferator-activated receptor delta (PPARd) signaling pathway (AID 743215; active = well fitted inhibition curve with a large enough effect in the signal ratio in the repeat runs, not every such curve was filed as active; the % refers to the signal ratio;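 also: cells stimulated with agonist L165041 at 300 nM final during compound exposure; series mostly up to about 62 µM; % is scaled to controls: 0 for no effect and ±100 for the full control effect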). A digest of the protocol: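 PPARd-bla HEK293H cells (UAS-bla reporter) preincubated 5 h, then given compound plus 300 nM final L165041 agonist for 17 h at 37 C. Beta-lactamase activity read by LiveBLAzer B/G FRET substrate fluorescence after 2 h at room temperature.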

A short description of test [5]: qHTS assay to identify small molecule agonists of the farnesoid-X-receptor (FXR) signaling pathway - cell viability counter screen (AID 743218). Also: % is scaled to controls: 0 for no effect and ±100 for the full control effect; nearly all actives have a fitted effect of over 45% in size. In short, it runs like this:
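FXR-UAS-bla HEK 293T cells exposed to compounds for 16 h at 37C. Cytotoxicity read in the same wells by CellTiter-Glo luminescence after 30 min at room temperature, following the beta-lactamase FRET read.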

The nature of test [6]: qHTS assay to identify small molecule antagonists of the farnesoid-X-receptor (FXR) signaling pathway - cell viability counter screen (AID 743221; active = well fitted cell-killing curve with a large enough effect in the repeat runs, not every such curve was filed as active; also: % is scaled to controls: 0 for no effect and ±100 for the full control effect; nearly all actives have a fitted effect of over 50% in size). In short, it runs like this:
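FXR-UAS-bla HEK 293T cells were treated with test compounds plus chenodeoxycholic acid (50 uM final) for 16 h at 37 C. Cell viability in the same wells was then read as CellTiter-Glo luminescence after 30 min at room temperature.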

For test [7], the target named is Vitamin D3 receptor (Homo sapiens) (UniProt P11473). The experiment in a line: qHTS assay to identify small molecule agonists of the vitamin D receptor (VDR) signaling pathway (AID 743222; calls by dose curve; also: % is scaled to controls: 0 for no effect and ±100 for the full control effect). In short, it runs like this:
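VDR-bla cells plated 4 h at 37 C, then exposed to compounds for 16 h at 37 C. Beta-lactamase reporter activity measured by fluorescence after 2 h room-temperature loading with LiveBLAzer B/G FRET substrate.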

The target is the same in test [8]. The experiment in a line: qHTS assay to identify small molecule antagonists of the vitamin D receptor (VDR) signaling pathway (AID 743223; active = well fitted inhibition curve with a large enough effect in the signal ratio in the repeat runs, not every such curve was filed as active; the % refers to the signal ratio; also: % is scaled to controls: 0 for no effect and ±100 for the full control effect). In short, it runs like this: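 VDR-bla cells were plated, incubated 4 h at 37C, then given compound and 1alpha,25-dihydroxyvitamin D3 (3 nM final). After 16 h at 37C, LiveBLAzer B/G FRET substrate was added for 2 h at room temperature and fluorescence read.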

The nature of test [9]: qHTS assay to identify small molecule agonists of the vitamin D receptor (VDR) signaling pathway - cell viability counter screen (AID 743224). Also: series mostly up to about 63 µM; % is scaled to controls: 0 for no effect and ±100 for the full control effect; nearly all actives have a fitted effect of over 50% in size. In short, it runs like this: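 VDR-bla cells, 4 h after plating, exposed to compounds for 16 h at 37C; viability then read in the same wells as CellTiter-Glo luminescence after 30 min at room temperature, following the bla FRET read.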

Test [10] in a line: qHTS assay to identify small molecule antagonists of the vitamin D receptor (VDR) signaling pathway - cell viability counter screen (AID 743225). Also: % is scaled to controls: 0 for no effect and ±100 for the full control effect; nearly all actives have a fitted effect of over 50% in size. A digest of the protocol: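 VDR-bla HEK 293T cells, 4 h pre-incubation at 37C, then compound plus 1-alpha,25-dihydroxyvitamin D3 (3 nM final) for 16 h. After the beta-lactamase FRET read, CellTiter-Glo was added to the same wells; luminescence after 30 min at room temperature.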

A short description of test [11]: qHTS assay to identify small molecule agonists of the NFkB signaling pathway (AID 1159509; active = well fitted curve in the direction sought with a large enough effect in the signal ratio in the repeat runs, not every such curve was filed as active; the % refers to the signal ratio). A digest of the protocol: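 NFkB-bla ME-180 cells carry a beta-lactamase reporter under an NF-kB response element. They were plated overnight, then exposed to compounds for 5 h at 37 C. Read-out is LiveBLAzer FRET after 1.5 hr at room temperature (405 nm excitation; 460/530 nm emission).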

The nature of test [12]: qHTS assay to identify small molecule agonists of the NFkB signaling pathway - cell viability counter screen (AID 1159515; calls by dose curve; also: series mostly up to about 61 µM; % is scaled to controls: 0 for no effect and ±100 for the full control effect; nearly all actives have a fitted effect of over 55% in size). A digest of the protocol:
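NFkB-bla ME-180 cells, 2,000/well, plated overnight at 37 C; compound added for 5 hr at 37 C. Viability read in the same wells as the bla reporter, by CellTiter-Glo luminescence after 30 min at room temperature.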

Test [13] is described as follows: qHTS assay to identify small molecule agonists of the endoplasmic reticulum stress response signaling pathway (AID 1159516; active = well fitted activation curve with a large enough effect in the signal ratio in the repeat runs, not every such curve was filed as active; the % refers to the signal ratio; also: % is scaled to controls: 0 for no effect and ±100 for the full control effect). In short, it runs like this:
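CellSensor ESRE-bla HeLa cells, 1,500 per well, plated overnight, then exposed to compounds for 5 hr at 37 C. Beta-lactamase reporter read with LiveBLAzer B/G FRET substrate after 2 hr at room temperature, 405 nm excitation, 460 and 530 nm emission.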

Test [14] in a line: qHTS assay to identify small molecule agonists of the endoplasmic reticulum stress response signaling pathway - cell viability counter screen (AID 1159517; calls by dose curve). A digest of the protocol:
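HeLa cells carrying an ESRE-driven beta-lactamase reporter receive compound for 5 hr at 37 C. Cell viability is then gauged with CellTiter-Glo by luminescence, 30 min at room temperature.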

The nature of test [15]: qHTS assay to identify small molecule antagonists of the retinoid-related orphan receptor gamma (ROR-gamma) signaling pathway - cell viability counter screen (AID 1159520). A digest of the protocol: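 Cytotoxicity was read from cellular ATP (CellTiter-Glo luminescence) after 16 hr at 37 C with 1 uM doxycycline induction. The inducer was added 2 hr after compound transfer to Tet-on ROR gamma CHO cells.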

The nature of test [16]: qHTS assay to identify small molecule agonists of the AP-1 signaling pathway - cell viability counter screen (AID 1159525; calls by dose curve; also: nearly all actives have a fitted effect of over 55% in size). In short, it runs like this:
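Luminescent ATP readout (Cell Titer Glo, 30 min RT), normalised to DMSO and tetra n-octyl ammonium bromide controls. Cells were ME-180 AP-1-bla in 0.5% dialyzed FBS Opti-MEM, with a 5 h, 37 °C compound exposure.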

Test [17] can be described thus: qHTS assay to identify small molecule agonists of the AP-1 signaling pathway (AID 1159526; calls by dose curve; also: % is scaled to controls: 0 for no effect and ±100 for the full control effect).
Test [18] deals with Bile acid receptor (Homo sapiens) (UniProt Q96RI1). The experiment in a line: qHTS assay to identify small molecule antagonists of the farnesoid-X-receptor (FXR) signaling pathway (AID 743217; active = well fitted inhibition curve with a large enough effect in the signal ratio in the repeat runs, not every such curve was filed as active; the % refers to the signal ratio; also: % is scaled to controls: 0 for no effect and ±100 for the full control effect). In short, it runs like this:
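FXR-UAS-bla HEK 293T cells (beta-lactamase reporter) given compound plus chenodeoxycholic acid (50 uM final), 16 h at 37C. LiveBLAzer B/G FRET substrate added for 2 h at room temperature; fluorescence read.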

Test [19] has the same target. The experiment in a line: qHTS assay to identify small molecule agonists of the farnesoid-X-receptor (FXR) signaling pathway (AID 743220; active = well fitted activation curve with a large enough effect in the signal ratio in the repeat runs, not every such curve was filed as active; the % refers to the signal ratio; also: % is scaled to controls: 0 for no effect and ±100 for the full control effect). A digest of the protocol:
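Beta-lactamase reporter under UAS control in GeneBLAzer FXR HEK 293T cells (5000/well) measured with LiveBLAzer FRET substrate after 2 h at room temperature. Compound exposure lasted 16 h at 37C.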

Test [20] addresses Nuclear receptor ROR-gamma (Homo sapiens) (UniProt P51449). The experiment in a line: qHTS assay to identify small molecule antagonists of the retinoid-related orphan receptor gamma (ROR-gamma) signaling pathway (AID 1159521). In short, it runs like this:
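Tet-on RORγ CHO cells carrying a ROR response element–luciferase reporter were pretreated with compounds for 2 h, then induced with 1 uM (final) doxycycline hyclate for 16 h at 37 C. Antagonism was read as decreased ONE-Glo luminescence.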

Vitamin D3 receptor (Homo sapiens), sequence (P11473 whole entry, looked up): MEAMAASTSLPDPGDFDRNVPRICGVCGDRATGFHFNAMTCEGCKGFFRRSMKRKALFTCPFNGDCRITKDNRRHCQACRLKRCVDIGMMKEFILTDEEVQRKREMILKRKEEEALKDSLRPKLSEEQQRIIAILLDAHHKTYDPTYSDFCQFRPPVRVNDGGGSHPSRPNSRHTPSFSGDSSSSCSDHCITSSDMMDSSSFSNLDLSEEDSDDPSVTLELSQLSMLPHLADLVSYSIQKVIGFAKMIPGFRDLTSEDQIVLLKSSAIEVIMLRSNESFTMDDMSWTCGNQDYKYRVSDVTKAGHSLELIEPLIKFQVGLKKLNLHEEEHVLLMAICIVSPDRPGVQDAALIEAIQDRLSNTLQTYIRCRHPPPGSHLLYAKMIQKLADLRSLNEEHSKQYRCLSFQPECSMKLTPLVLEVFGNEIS
Bile acid receptor (Homo sapiens), sequence (Q96RI1 whole entry, looked up): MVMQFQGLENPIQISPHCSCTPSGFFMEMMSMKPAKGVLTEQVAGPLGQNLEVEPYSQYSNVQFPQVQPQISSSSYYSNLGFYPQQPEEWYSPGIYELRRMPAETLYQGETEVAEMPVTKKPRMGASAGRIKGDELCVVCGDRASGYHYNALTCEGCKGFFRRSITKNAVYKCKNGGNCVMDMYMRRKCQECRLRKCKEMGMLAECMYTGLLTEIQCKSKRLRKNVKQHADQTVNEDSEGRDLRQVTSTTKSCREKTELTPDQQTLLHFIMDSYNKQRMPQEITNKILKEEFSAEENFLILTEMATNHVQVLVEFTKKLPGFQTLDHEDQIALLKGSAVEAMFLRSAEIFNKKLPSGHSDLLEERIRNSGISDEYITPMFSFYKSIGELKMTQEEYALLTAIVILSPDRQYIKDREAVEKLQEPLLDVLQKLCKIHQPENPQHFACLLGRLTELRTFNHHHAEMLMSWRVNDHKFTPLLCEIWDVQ
Peroxisome proliferator-activated receptor delta (Homo sapiens), sequence (Q03181 whole entry, looked up): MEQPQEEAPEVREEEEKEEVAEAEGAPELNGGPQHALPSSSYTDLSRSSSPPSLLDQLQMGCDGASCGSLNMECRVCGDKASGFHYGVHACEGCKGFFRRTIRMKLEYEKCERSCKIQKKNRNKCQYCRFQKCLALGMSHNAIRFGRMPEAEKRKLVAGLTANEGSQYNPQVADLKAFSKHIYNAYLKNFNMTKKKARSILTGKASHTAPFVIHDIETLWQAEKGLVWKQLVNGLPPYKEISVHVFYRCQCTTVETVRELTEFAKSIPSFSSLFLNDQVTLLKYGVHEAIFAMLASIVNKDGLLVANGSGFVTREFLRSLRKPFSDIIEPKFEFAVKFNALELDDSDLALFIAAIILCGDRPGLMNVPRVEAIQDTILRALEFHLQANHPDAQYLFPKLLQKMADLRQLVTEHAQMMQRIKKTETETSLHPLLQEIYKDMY

As for `O=C(O)[C@@H]1CSCN1`, the Potency entry in [1], in test [3], in test [5], in [9], in test [10] and in test [15] was “inactive” throughout. The Potency entry in test [17] is “inactive”. The molecule was classed as inactive in [2], in [4], in [6], in [7], in [8] and in test [11]. Further, the result in test [12], in [13], in [14] and in test [16] was inactive.

`CC(C)(CO)[C@@H](O)C(=O)NCCC(=O)O`: the Potency result in test [1], in [3], in [5], in [9], in [15] and in test [17] was “inactive” each time. The molecule was classed as inactive in test [2], in test [4], in test [6], in [7], in test [8] and in [11]. Further, the call in test [12], in test [13], in [14] and in test [16] was inactive.

Turning to `CC(=O)OC(C)OC(C)=O`, the Potency entry in test [1], in [3], in test [5], in test [9], in test [10] and in test [15] was “inactive” each time. Besides, in [17], the Potency result was “inactive”. In addition, the molecule was called inactive in test [2], in test [4], in [18], in test [19], in test [6] and in [7]. For the same molecule, the call in test [8], in test [11], in test [12], in test [13], in [14] and in test [16] was inactive.

In the case of `CC(C)O`, the call in test [2], in test [19], in test [6], in [7], in test [8] and in test [11] was inactive. For the same molecule, the molecule was called inactive in test [12], in test [13] and in test [14]. The Potency result in test [5], in [10] and in test [15] was “inactive” in each case. The Potency in test [20] is 65.6 µM (active).

In the case of `CC(=O)N(CC(O)CN(C(C)=O)c1c(I)c(C(=O)NCC(O)CO)c(I)c(C(=O)NCC(O)CO)c1I)c1c(I)c(C(=O)NCC(O)CO)c(I)c(C(=O)NCC(O)CO)c1I` (stereo unspecified), the Potency entry in test [1], in test [3], in test [5], in test [9], in test [10] and in [15] was “inactive” throughout. Further, in [17], the Potency result is “inactive”. Also, the result in [2], in test [4], in test [18], in test [19], in [6] and in [7] was inactive. The molecule was classed as inactive in test [8], in [11], in test [12], in test [13], in [14] and in test [16].

Take `FC(F)(F)C(Cl)(Cl)Cl`: the Potency result in test [1], in test [3], in test [5], in test [9], in [10] and in [15] was “inactive” throughout. Further, the Potency entry in test [17] is “inactive”. Also, the outcome in test [2], in [4], in test [19], in test [6], in test [7] and in test [11] was inactive. The outcome in test [12], in test [13], in test [14] and in test [16] was inactive.

Consider `CO[Si](C)(C)OC`, for which the Potency entry in test [1], in test [3], in [5], in test [9], in test [10] and in test [15] was “inactive” in each case. Besides, the Potency entry in [17] was “inactive”. The result in test [2], in test [6], in [11], in [12], in [13] and in [14] was inactive. Further, the call in [16] was inactive.

Regarding `CCN(CC)CCNC(=O)COc1ccc(Cl)cc1`, the Potency result in test [1], in test [3], in [5], in test [9], in test [10] and in test [15] was “inactive” in each case. In [17], the Potency entry was “inactive”. The molecule was classed as inactive in test [2], in test [4], in [6], in [11], in [12] and in test [13]. Moreover, the call in [14] and in [16] was inactive.

`CC(C)(C)c1cccc(O)c1`: the Potency result in test [1], in test [3], in test [5], in test [9], in [10] and in [15] was “inactive” in each case. For the same molecule, in test [17], the Potency entry is “inactive”. Further, the molecule was classed as inactive in test [2], in [4], in test [6], in [8], in test [11] and in test [12]. The call in test [13], in [14] and in [16] was inactive.

On to `C[C@@H]1CN(c2c(F)c(N)c3c(=O)c(C(=O)O)cn(C4CC4)c3c2F)C[C@H](C)N1`, for which the Potency result in [1], in test [3], in test [5], in test [9] and in test [10] was “inactive” each time. For the same molecule, the call in [2], in test [18], in test [19], in test [6], in [7] and in [8] was inactive. The outcome in [11], in test [12], in [13] and in test [14] was inactive. In addition, the activity, negative = cytotoxicity in [15] is 2.26% [at 19 µM]. The viability change, negative = cytotoxic in [16] was 1.46% [at 15.8 µM]. Besides, the activation in test [17] was -6.27% [at 15.8 µM].

Consider `O=C(C(Cl)Cl)N1CCOC12CCCCC2`, for which the Potency entry in [1], in test [3], in [5], in test [9], in [15] and in test [17] was “inactive” throughout. In addition, the call in test [2], in test [18], in test [19], in test [6], in test [7] and in test [8] was inactive. Moreover, the molecule was called inactive in [11], in test [12], in test [13], in [14] and in test [16].
